Laboratory results taken from PubChem BioAssay (NCATS).
Records with an inconclusive call do not appear. Where a call stands in place of a potency, no number is given. A number with no mark means an inactive call. Activity calls are given as the source filed them. Calls follow the shape of the dose curve; as a rule, active = well fitted curve in the direction sought with a large enough effect; inconclusive = small, poorly fitted or top-dose-only effect, or another doubt; inactive = no such curve, though single readings can be large; an effect the other way counts as inactive or inconclusive.

Columns and labels:
[1] = target: Rap guanine nucleotide exchange factor 3 (Homo sapiens) (UniProt O95398); test: Confirmatory qHTS for antagonist of cAMP-regulated guanine nucleotide exchange factor 3 (EPAC1) (AID 1645880); also: nearly all actives have a fitted effect of over 55% in size; also: potency is read from the fitted curve at half-maximal effect
Procedure, shortened: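 Released BODIPY-GDP fluoresces less than Rap1-bound BODIPY-GDP; the signal is followed at 480/540 nm at 5-min intervals over 30 min, after 5 min at room temperature. Reactions contain 100 nM EPAC1, 250 nM RAP1B-BODIPY-GDP and 50 uM GDP; results are normalized to ATA and DMSO.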

[2] = target: Rap guanine nucleotide exchange factor 3 (Homo sapiens) (UniProt O95398); test: Confirmatory qHTS for agonist of cAMP-regulated guanine nucleotide exchange factor 3 (EPAC1) (AID 1645881);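 also: EPAC1 catalysed release of BODIPY-GDP from Rap1B seen as fluorescence loss; nearly all actives have a fitted effect of over 75% in size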
[3] = target: Rap guanine nucleotide exchange factor 4 (Homo sapiens) (UniProt Q8WZA2); test: Confirmatory qHTS for agonist of cAMP-regulated guanine nucleotide exchange factor 4 (EPAC2) (AID 1645884);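 also: nucleotide exchange releases bodipy-GDP from Rap1 and this lowers its fluorescence; nearly all actives have a fitted effect of over 65% in size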
[4] = target: Rap guanine nucleotide exchange factor 4 (Homo sapiens) (UniProt Q8WZA2); test: Confirmatory qHTS for antagonist of cAMP-regulated guanine nucleotide exchange factor 4 (EPAC2) (AID 1645885); also: nearly all actives have a fitted effect of over 25% in size; also: potency is read from the fitted curve at half-maximal effect
[5] = target: Rap guanine nucleotide exchange factor 3 (Homo sapiens) (UniProt O95398); test: Counterscreen qHTS for antagonist of cAMP-regulated guanine nucleotide exchange factor 3 (EPAC1) (AID 1645888)
Procedure, shortened: (§1)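 Rap1B-BODIPY-GDP 250 nM + GDP 50 uM; cpds 7-pt, final 9.74 nM–152 uM (activator mode) or from 7.32 nM upwards (inhibitor mode); RT; FI 480/540 nm at 5 and 30 min, then ± cAMP, reread.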

[6] = target: Rap guanine nucleotide exchange factor 3 (Homo sapiens) (UniProt O95398); test: Counterscreen qHTS for agonist of cAMP-regulated guanine nucleotide exchange factor 3 (EPAC1) (AID 1645889); also: nearly all actives have a fitted effect of over 40% in size
Procedure, shortened: as §1

Sequence of Rap guanine nucleotide exchange factor 3 (Homo sapiens) (O95398 whole entry, looked up): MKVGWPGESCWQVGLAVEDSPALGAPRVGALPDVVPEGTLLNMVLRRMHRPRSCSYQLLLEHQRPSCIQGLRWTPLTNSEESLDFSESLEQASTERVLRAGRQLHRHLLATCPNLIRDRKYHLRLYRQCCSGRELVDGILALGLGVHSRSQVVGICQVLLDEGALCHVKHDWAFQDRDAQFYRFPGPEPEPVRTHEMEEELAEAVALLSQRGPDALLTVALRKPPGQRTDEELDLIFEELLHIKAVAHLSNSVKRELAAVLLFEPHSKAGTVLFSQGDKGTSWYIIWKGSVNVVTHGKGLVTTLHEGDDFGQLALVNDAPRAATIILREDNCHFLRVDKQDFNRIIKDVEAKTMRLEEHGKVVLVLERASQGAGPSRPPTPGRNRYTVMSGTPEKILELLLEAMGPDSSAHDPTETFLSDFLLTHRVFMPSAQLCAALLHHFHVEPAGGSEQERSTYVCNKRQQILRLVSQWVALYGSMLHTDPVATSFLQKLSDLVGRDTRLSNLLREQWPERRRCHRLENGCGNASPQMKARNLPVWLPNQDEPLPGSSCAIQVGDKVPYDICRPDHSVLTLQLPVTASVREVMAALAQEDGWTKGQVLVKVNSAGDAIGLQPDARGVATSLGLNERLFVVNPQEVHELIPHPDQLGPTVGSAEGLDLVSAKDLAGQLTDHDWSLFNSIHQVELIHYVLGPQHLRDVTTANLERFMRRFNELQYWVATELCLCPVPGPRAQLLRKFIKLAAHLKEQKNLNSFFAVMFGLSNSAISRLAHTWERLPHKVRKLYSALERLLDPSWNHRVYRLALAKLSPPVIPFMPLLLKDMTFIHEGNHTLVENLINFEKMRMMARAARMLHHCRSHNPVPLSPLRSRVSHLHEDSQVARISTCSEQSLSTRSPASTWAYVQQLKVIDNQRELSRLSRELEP
Sequence of Rap guanine nucleotide exchange factor 4 (Homo sapiens) (Q8WZA2 whole entry, looked up): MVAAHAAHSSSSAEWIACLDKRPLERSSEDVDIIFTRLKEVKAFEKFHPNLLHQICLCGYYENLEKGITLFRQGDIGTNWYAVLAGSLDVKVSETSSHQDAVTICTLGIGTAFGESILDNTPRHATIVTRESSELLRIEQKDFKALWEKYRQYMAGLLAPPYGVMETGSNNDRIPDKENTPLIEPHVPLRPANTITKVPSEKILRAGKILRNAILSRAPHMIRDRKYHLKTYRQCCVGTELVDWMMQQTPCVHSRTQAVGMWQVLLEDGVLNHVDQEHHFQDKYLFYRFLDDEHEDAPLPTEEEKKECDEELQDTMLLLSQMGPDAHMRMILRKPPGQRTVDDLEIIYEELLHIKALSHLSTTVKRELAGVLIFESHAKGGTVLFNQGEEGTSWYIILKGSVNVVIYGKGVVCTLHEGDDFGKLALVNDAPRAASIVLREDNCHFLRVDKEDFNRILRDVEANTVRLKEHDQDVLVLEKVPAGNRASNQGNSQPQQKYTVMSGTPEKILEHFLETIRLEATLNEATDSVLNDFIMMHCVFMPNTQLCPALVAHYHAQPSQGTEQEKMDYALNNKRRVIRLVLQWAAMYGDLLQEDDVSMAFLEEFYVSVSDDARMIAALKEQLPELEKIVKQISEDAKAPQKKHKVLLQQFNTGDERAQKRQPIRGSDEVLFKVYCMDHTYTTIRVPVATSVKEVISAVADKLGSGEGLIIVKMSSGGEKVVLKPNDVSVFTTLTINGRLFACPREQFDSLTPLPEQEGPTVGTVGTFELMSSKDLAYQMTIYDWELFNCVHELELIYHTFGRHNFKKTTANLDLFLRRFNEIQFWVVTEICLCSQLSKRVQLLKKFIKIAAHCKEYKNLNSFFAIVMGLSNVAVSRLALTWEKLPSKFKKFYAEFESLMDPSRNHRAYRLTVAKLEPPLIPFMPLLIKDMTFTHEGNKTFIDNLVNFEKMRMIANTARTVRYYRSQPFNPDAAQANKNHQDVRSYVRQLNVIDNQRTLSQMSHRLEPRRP

SMILES | Potency [1] | Potency [2] | Potency [3] | Potency [4] | Potency [5] | activation [3] | activity change, negative = inhibition [5] | Potency [6] | outcome [4] | activation [6]
CNC[C@H]1Oc2ccc(NC(=O)Nc3ccccc3)cc2CC(=O)N([C@H](C)CO)C[C@H]1C | inactive | inactive | inactive | inactive | inactive |  |  |  |  | 
N#Cc1cc2c(=O)n3ccccc3nc2n(-c2nnc(SCc3ccccc3Cl)s2)c1=O | inactive | inactive | inactive | inactive | inactive |  |  |  |  | 
CN(C(=O)c1cc(-c2ccccc2)on1)C1CCCCC1 | inactive | inactive |  | inactive |  | 6.82% [at 17.1 µM, percent relative to cAMP agonist control] | 29.1% [at 30.8 µM] |  |  | 
O=C(Nc1ccccc1)c1ccccc1Br | inactive | inactive | inactive | inactive | inactive |  |  |  |  | 
CC1(C(=O)NS(=O)(=O)c2ccc3ccccc3c2)CCN1C(=O)C1(c2ccc(Cl)cc2)CCC1 (stereo unspecified) | 37.9 µM (active) | inactive | inactive | inactive | inactive |  |  | inactive |  | 
COc1ccc(S(=O)(=O)N2CCCCCC2)cc1C(=O)N1CCCC(C(F)(F)F)C1 (stereo unspecified) | inactive | inactive |  | inactive |  | 2.27% [at 17.1 µM, percent relative to cAMP agonist control] | -17.4% [at 30.8 µM] |  |  | 
CCCNC(=O)C1CCN(S(=O)(=O)c2ccc3[nH]c(=O)ccc3c2)CC1 | inactive | inactive | inactive | inactive | inactive |  |  | inactive |  | 
Cc1ccc(S(=O)(=O)N(C)C)cc1NC(=O)CSc1nc2ncc(Cl)cc2[nH]1 | inactive | inactive | inactive |  | inactive |  |  |  | inactive [at 12.7 µM] | 
COC(=O)C1=CN(Cc2ccc(OC)c(OC)c2)C=C(C(=O)OC)C1c1cccc(F)c1 | inactive | inactive | inactive | inactive | inactive |  |  |  |  | 
COC(=O)c1c(SC)nc2ccccc2c1OCc1ccccc1C | inactive | inactive | inactive | inactive | inactive |  |  |  |  | 
COc1ccc(OC)c([C@@H]2OCCC=C[C@H]2C)c1 | inactive | inactive | inactive | 0.0675 µM (active) | inactive |  |  | inactive |  | 
CCC(C)NC(=O)CS(=O)Cc1nc(-c2ccccc2C)oc1C (stereo unspecified) | inactive | inactive | inactive | inactive | inactive |  |  | inactive |  | 
O=C(Cc1ccccc1)NCC(=O)N1CCC1 | inactive | inactive | inactive | inactive | inactive |  |  | inactive |  | 
COc1ccccc1C(=O)NC(CCSC)C(=O)NCc1ccccn1 (stereo unspecified) | inactive | inactive |  | inactive |  | -0.555% [at 17.1 µM, percent relative to cAMP agonist control] | -16.2% [at 30.8 µM] |  |  | -9.2% [at 30.8 µM]
Cc1ccc(S(=O)(=O)N2[C@@H](c3ccc(Br)cc3)C(C(=O)O)=CC[C@H]2c2ccc(Cl)cc2)cc1 | 75.7 µM (active) | inactive | inactive | inactive | inactive |  |  | inactive |  | 
CC(=O)c1cccc(OC(=O)C2=CC=CN3CCS(=O)(=O)N=C23)c1 | inactive | inactive | inactive | inactive | inactive |  |  | inactive |  | 
CC(C)CS(=O)(=O)C1=NN2C(=N)/C(=C\c3ccc(OC(=O)c4ccco4)cc3)C(=O)N=C2S1 | 37.9 µM (active) | inactive | inactive | inactive | inactive |  |  | inactive |  | 

SMILES | Potency [1] | Potency [2] | Potency [3] | Potency [4] | Potency [5] | activation [3] | activity change, negative = inhibition [5] | Potency [6] | outcome [4] | activation [6]
COc1cccc(NC(=O)CSc2nnc3[nH]c(=O)cc(-c4ccccc4)n23)c1 | inactive | inactive | inactive | inactive | inactive |  |  |  |  | 
COc1ccc(OCC(=O)Nc2ccccc2N2CCCCC2)cc1 | inactive | inactive |  | inactive |  | -5.15% [at 17.1 µM, percent relative to cAMP agonist control] | -4.31% [at 30.8 µM] |  |  | 2.16% [at 30.8 µM]
COc1ccc(C2CC(=O)n3c(nc4ccccc43)S2)cc1OC (stereo unspecified) | inactive | inactive |  | inactive |  | 2.96% [at 17.1 µM, percent relative to cAMP agonist control] | 10.2% [at 30.8 µM] |  |  | 6.35% [at 30.8 µM]
CCCN(CCC)Cc1cc(=O)oc2cc(C)cc(C)c12 | inactive | inactive | inactive | 12 µM (active) | inactive |  |  |  |  | 
COc1cccc(C(NC(C)=O)c2nc(-c3csc4ccccc34)cs2)c1 (stereo unspecified) | inactive | inactive |  | inactive |  | 1.45% [at 17.1 µM, percent relative to cAMP agonist control] | -22.7% [at 30.8 µM] |  |  | 29.4% [at 30.8 µM]
O=C(/C=C/c1ccco1)Nc1cccc(C(=O)Nc2ccccc2C(=O)O)c1 | 3.98 µM (active) | inactive |  | inactive |  | 3.49% [at 17.1 µM, percent relative to cAMP agonist control] | 19% [at 30.8 µM] |  |  | 
CN1N=C(C(C)(C)C)CC1=O | inactive | inactive | inactive | inactive | inactive |  |  |  |  | 
CCc1ccccc1C1=CC(=O)C[C@H](c2ccc(OC)cc2)C1 | inactive | inactive | inactive | inactive | inactive |  |  |  |  | 
O=C(OCc1c(-c2ccccc2)ncc2ccccc12)c1ccco1 | inactive | inactive | inactive | inactive | inactive |  |  | inactive |  | 
Cc1ccc(C(=O)ONc2ccc(N=NC(=O)c3ccccc3O)cc2)cc1 | 7.57 µM (active) | inactive | inactive | inactive | inactive |  |  | inactive |  | 
Cc1ccc2nc(-c3ccccc3)cc(C(=O)N3CC(C)OC(C)C3)c2c1 (stereo unspecified) | inactive | inactive | inactive | inactive | inactive |  |  | inactive |  | 
CCOC(=O)c1sc(N=NC2=C(O)CCCC2=O)c(C(=O)OCC)c1C | 8.91 µM (active) | inactive |  | inactive |  | -2.58% [at 17.1 µM, percent relative to cAMP agonist control] | -17% [at 30.8 µM] |  |  | 6.27% [at 30.8 µM]
COC(=O)c1sc(-c2ccccc2)cc1NC(C)=O | inactive | inactive |  | inactive |  | 3.04% [at 17.1 µM, percent relative to cAMP agonist control] | 7.63% [at 30.8 µM] |  |  | 9.28% [at 30.8 µM]
Cc1ccc(N2NC(=O)/C(=C\c3cc4c(cc3[N+](=O)[O-])OCO4)C2=O)cc1C | 75.7 µM (active) | inactive | inactive | inactive | inactive |  |  | inactive |  | 
Cc1onc(-c2ccccc2)c1C(=O)c1c[nH]c(C(=O)NCCCN2CCOCC2)c1 | inactive | inactive |  | inactive |  | -2.44% [at 17.1 µM, percent relative to cAMP agonist control] | -20.3% [at 30.8 µM] |  |  | -11.1% [at 30.8 µM]
O=C(OCc1c(-c2ccccc2)ncc2ccccc12)c1ccccc1C(F)(F)F | inactive | inactive | inactive | inactive | inactive |  |  | inactive |  | 
CCCCNC(=O)Cn1nc(N2CCN(c3ccccc3OC)CC2)ccc1=O | inactive | inactive | inactive | inactive | inactive |  |  | inactive |  | 
